Shiga inhibitor – blocks Shiga toxin action in Vero cells; Vero cells, Shiga toxin protein synthesis inhibition reporter; inhibition, % at 38.7 µM; 9.2% of 290,000 active; in the data active means inhibition mostly above about 28%, no sharp cut-off; inactive means mostly below about 43%; further: 0% is about no effect
Sm TGR block – blocks Schistosoma mansoni thioredoxin glutathione reductase | Q962Y6 | purified TGR, DTNB reduction, TNB absorbance 405 nm | Potency, µM (titrated, usually from 114 µM), inactives show top-dose activity change, negative = inhibition, most hits filed as inhibitors | 3% of 360,000 active; further: potency means the concentration at half of the fitted maximal effect; on the % scale 0 is the no-effect control and ±100 the full control effect; nearly all actives have a fitted effect of over 60% in size
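TGR 20 nM + NADPH 100 uM (dispensed conc.), cpd preinc 15 min RT; start with NADPH (500 uM addition) then DTNB (15 mM addition). Kinetic TNB absorbance, 405 nm filter. Four-parameter Hill fit across titration.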
NS1 inh – influenza NS1 inhibition | Potency, µM (top dose mostly 46.1 µM), without a hit: at the top dose activity, positive = more growth | 0.4% of 270,000 active; calls by dose curve; further: potency means the concentration at half of the fitted maximal effect; actives are rising curves; nearly all actives have a fitted effect of over 50% in size
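A cell-based growth assay was used: compounds that relieve NS1-induced slow growth of budding yeast raise OD600. Assay medium was yeast nitrogen base with ammonium sulphate and -URA supplement, pH 6.0, with 2% galactose.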
Cycloheximide cs – counter-screen for Shiga toxin inhibitors: cycloheximide protein synthesis inhibition; cell reporter, cycloheximide protein synthesis inhibition counterscreen; max response, %; 12% of 300,000 active; in the data active means max response mostly above about 13%, no sharp cut-off; inactive means mostly below about 14%; further: read at 38.3 µM for the half of the compounds with a filed dose; 0% is about no effect
Pf growth 48h – P. falciparum growth inhibition at 48 hours (one generation); P. falciparum luciferase growth in erythrocytes, 48 h; Potency, µM (doses to about 28.7 µM), inactives show at the top dose activity change, negative = inhibition, usual class: inhibitors; 5.9% of 310,000 active; AID 504832; further: potency means the concentration at half of the fitted maximal effect; on the % scale 0 is the no-effect control and ±100 the full control effect
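Luciferase-expressing P. falciparum in infected erythrocytes (2% hematocrit, 0.1% parasitemia final) in RPMI 1640/0.5% Albumax were exposed to compound for 48 hours at 37 C, 5% CO2; growth read as luminescence.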
Pf growth 96h – P. falciparum growth inhibition at 96 hour, primary screen for plastid delayed-death inhibitors. Potency, µM (series often up to 28.7 µM), inactives show at the top dose activity change, negative = inhibition, most hits filed as inhibitors. P. falciparum luciferase reporter growth, 96 h. 6.9% of 320,000 active; further: potency means the concentration at half of the fitted maximal effect; on the % scale 0 is the no-effect control and ±100 the full control effect
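Infected RBCs, 2% Hct / 0.05% parasitemia final; luciferase-reporter P. falciparum; cpd 96 h, 37 C, 5% CO2; luciferase detection reagent; luminescence.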
Starred values were filed as active, the others as inactive; ? = inconclusive; nt = no result given; [ ] = remark or other dose. The list is not random: actives were taken first. Their share in the collection is about 21%. Unless noted, the call rests on the fitted dose curve; in most records, active means well fitted curve in the direction sought with a large enough effect; inconclusive means small, poorly fitted or top-dose-only effect, or another doubt; inactive means no such curve, though single readings can be large; an effect the other way counts as inactive or inconclusive.

SMILES	Shiga inhibitor	Sm TGR block	NS1 inh	Cycloheximide cs	Pf growth 48h	Pf growth 96h
COc1cc(C(F)(F)F)nc(-c2ccccn2)n1	-6	2%	1%	-2	0%	50%
COc1ccc(/C=N/N=C2/SCC(=O)N2Cc2ccccc2)cc1	86*	0%	2%	47*	144%	164%
CC(=O)c1c(C)[nH]c(C(=O)OCc2ccccc2)c1C	120*	-9%	-14%	38*	128%	?
CSc1nc2nc(-c3ccccc3)cc(C(F)(F)F)n2n1	-20	-1%	-2%	13	4.1µM*	1%
N#Cc1cc2cc3c(cc2nc1SCC(=O)N1CCOCC1)OCCO3	74*	-3%	8%	52*	0%	10%
CC(=O)Nc1ccc(S(=O)(=O)N2CCN(c3nc(NC4CCCC4)c4ccccc4n3)CC2)cc1	-19	6%	-16%	-6	2.1µM*	?
COc1cc2c(cc1OC)C(C(=O)NCCN(C)C)C(c1cccs1)N(C)C2=O (stereo not given)	27	2%	nt	-2	-2%	-17%
O=C(Nc1ccc(S(=O)(=O)NCc2ccco2)cc1)c1ccncc1	-22	-5%	1%	1	1%	nt
O=C(NC(=S)Nc1ccccn1)c1ccc(-c2ccccc2)cc1	127*	-5%	0%	63*	116%	?
O=c1cc(N2CCN(Cc3ccccc3)CC2)[nH]c(=O)n1-c1ccc(Br)cc1	3	?	11%	1	-9%	0%
CC1=C(C(=O)OCc2ccccc2)C(c2ccc(Cl)cc2)NC(=O)N1CCCCCC(=O)O (stereo not given)	-22	-19%	-3%	-4	?	12µM*
N#CCc1ccc(NC(=O)c2ccc(CN3CCc4ccccc4C3)cc2)cc1	-5	-4%	1%	-2	?	8.3µM*
Nn1cc(-c2ccccc2)nc1SCC(=O)N1CCN(S(=O)(=O)c2ccc3ccccc3c2)CC1	-16	2%	-9%	-2	9.3µM*	nt
CC1CCN(CCCNC(=O)Cn2ncc3c([nH]c4ccccc43)c2=O)CC1	34	-6%	24%	12	-11%	?
CC(=O)N1c2ccc(S(=O)(=O)NCC3CCC(C(=O)NC4CCCCC4C)CC3)cc2CC1C (stereo not given)	-4	-5%	-15%	3	?	?
COc1ccc2oc(-c3ccc(C)c(NC(=O)c4cccnc4)c3)nc2c1	nt	7%	nt	nt	nt	nt
Cc1nc2c(C)cccc2cc1C(=O)N/N=C/c1cccnc1	-8	-9%	6%	-4	2%	-28%
O=C(Nc1ccc(CN2CCOCC2)cc1)c1ccc(-c2cccc(Cl)c2)o1	30	1%	-13%	18	1.5µM*	?
CC(Nc1cc(N2CCN(S(=O)(=O)N(C)C)CC2)ccc1[N+](=O)[O-])c1ccccc1 (stereo not given)	2	nt	-2%	2	15µM*	182%
CCOc1cccc2cc(-c3csc(NC(=O)CCC(=O)NCCN4CCCCC4C)n3)c(=O)oc12 (stereo not given)	76	2%	nt	40*	401%	?
CC(C)CCNC(=O)NC(=O)COC(=O)c1cc(S(=O)(=O)N2CCOCC2)ccc1N1CCCCC1	-10	-23%	-3%	3	9.3µM*	nt
CCCCOC(=O)c1cc(=O)[nH]c2ccccc12	12	-1%	23%	11*	6%	12µM*
Cc1c(O)c2c3c(cccc3c1O)C(=O)N(c1ccccc1)C2=O	-6	-6%	-23%	-3	?	10µM*
Cc1ccccc1OCC(=O)NCCC1=CCCCC1	14	-3%	nt	20	-7%	?
Cn1nc(-c2ccccc2)cc1NC(=O)c1ccc(Cl)cc1	nt	-9%	nt	nt	1%	63%
SMILES	Shiga inhibitor	Sm TGR block	NS1 inh	Cycloheximide cs	Pf growth 48h	Pf growth 96h
COc1cccc(CNC(=O)CCc2c(C)nn(-c3ccc(N4CCCC4)nn3)c2C)c1	nt	2%	nt	nt	nt	nt
Cc1ccc(C(=O)Nc2cc3ccccc3oc2=O)cc1	32	18%	5%	29*	14%	11%
COc1ccc(CC(=O)N2CCc3ccccc3C2)cc1	24*	-8%	-8%	22*	12%	8.3µM*
O=C(CCc1ccccc1)Nc1ncn[nH]1	-16	0%	0%	2	1%	?
Cc1cc(C(=O)COC(=O)c2ccc(Cl)c(S(N)(=O)=O)c2)c(C)n1C1CC1	nt	0%	nt	nt	80%	-2%
Cc1ccc(NC(=O)COc2ccc(Br)cn2)cc1	-5	10%	-2%	5	53%	39%
Cc1nc(-c2cccc(NC(=O)c3ccc(Br)o3)c2)cs1	25	-8%	-55%	16	-9%	?
COc1ccc(NC(=O)O/N=C/c2ccccc2Cl)cc1	72*	7%	-3%	30*	27%	39%
O=C(NCCc1cccs1)c1ccc(Cn2c(SCc3ccccc3)nc3cccnc32)cc1	nt	2%	nt	nt	nt	nt
O=C(COC(=O)c1ccco1)Nc1ccc2c(c1)OCO2	53*	9%	3%	25*	14%	21%
O=c1[nH]c2cc3c(cc2cc1CN(CCO)S(=O)(=O)c1ccccc1Cl)OCCO3	-11	-14%	-9%	-6	nt	0.66µM*
Cc1ccc(OCCNC(=O)CNC(=O)c2ccccc2Cl)cc1	nt	-10%	nt	nt	-18%	-10%
COc1ccc(N2CC(NC(=O)c3c(F)cccc3Cl)CC2=O)cc1OC (stereo not given)	nt	0%	nt	nt	nt	nt
CCOC(=O)[C@H]1[C@H]2COc3ccc(Br)cc3[C@@H]2N2C(=O)CN(Cc3ccc(OC)cc3)C(=O)[C@@]12C	nt	-9%	nt	nt	7.4µM*	?
O=C1N=C(N2CCCCC2)SC1=C1CCCCC1	114*	2%	-8%	33*	93%	nt
COc1cccc(C(=O)Nc2ccccc2)c1	64*	-19%	-145%	35*	102%	nt
CCOC(CNC(=O)Cn1nc(Cc2ccncc2)c2ccccc2c1=O)OCC	-8	-4%	-5%	-4	13%	-6%
COc1ccc2sc(-c3ccccc3OC)c(-c3ccc(OC)c(F)c3)c2c1	nt	-9%	nt	nt	?	?
Cn1c2ccccc2c(=O)c2cc(C#CC3(O)CCCCC3)ccc21	56*	-35%	7%	27*	94%	124%
O=C(Cc1cccs1)Nc1ccccc1C(=O)O	21	14%	?	21*	21%	-1%
CCOc1cccc2cc(C(=O)N3CCOCC3)c(=O)oc12	6	-16%	5%	9	16%	12µM*
COc1nc(-c2ccccc2)ccc1-c1noc(-c2cccs2)n1	nt	nt	7%	nt	nt	nt

Source: PubChem BioAssay
